High-throughput results from PubChem BioAssay.
This is a sample that favours compounds with a hit; in the whole collection about 2.4% have one here.
D2 ag-1 – activates the human D2 dopamine receptor | P14416 | DiscoveRx PathHunter D2 beta-arrestin, luminescence, 90 min; 100% = 57 uM dopamine signal | activation, % (no concentration beside the values) | 0.084% of 360,000 active | AID 624465; in the data active = activation above about 40%
Target sequence (P14416 whole entry, looked up): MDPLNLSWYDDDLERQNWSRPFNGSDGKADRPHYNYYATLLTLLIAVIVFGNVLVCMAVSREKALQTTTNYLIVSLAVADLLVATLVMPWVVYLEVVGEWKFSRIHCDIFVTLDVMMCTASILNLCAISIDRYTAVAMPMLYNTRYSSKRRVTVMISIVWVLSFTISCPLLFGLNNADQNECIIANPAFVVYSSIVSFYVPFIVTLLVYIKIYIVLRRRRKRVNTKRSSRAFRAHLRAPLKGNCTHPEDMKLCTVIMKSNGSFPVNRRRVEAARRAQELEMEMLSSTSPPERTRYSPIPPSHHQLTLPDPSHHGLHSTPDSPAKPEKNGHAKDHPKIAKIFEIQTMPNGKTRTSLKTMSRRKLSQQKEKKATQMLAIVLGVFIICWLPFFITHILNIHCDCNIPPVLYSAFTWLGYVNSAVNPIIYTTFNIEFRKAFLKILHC
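Agonist mode: compounds alone added to overnight-plated D2 PathHunter cells for 90 min at 37 C, with 57 uM final dopamine (EC100) defining full response. Beta-arrestin recruitment detected by chemiluminescent reagent, read after 1 h at ambient temperature.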
D2 antagonist – D2 dopamine receptor (human) antagonism; 2% of 340,000 active; HEK293 TREx D2 cells, calcium flux, dopamine EC80; P14416; inhibition, % at 10 µM; in the data active = inhibition above about 30%; inactive = below that, where a call was filed; note: 0% is about no effect
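Measurement of antagonist activity uses fluorescent calcium dye in inducible HEK293 T-REx D2 cells: 10 s baseline, compound addition with 180 s read, EC80 dopamine addition with a further 180 s read.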
D2 ag-2 – D2 dopamine receptor (human) agonism. 0.53% of 340,000 active. HEK293 T-REx D2 cells, calcium flux agonist mode. AID 485358. activation, % at 2 µM. P14416;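 active = activation over 3 SD above normal in the single-dose calcium agonist read, cut at about 30% in these data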; note: 0% is about no effect
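In this primary screen, compounds producing a positive calcium signal within 180 s of addition to tetracycline-induced, force-coupled HEK293 Trex D2 cells are flagged; cells are dye-loaded with a no-wash calcium kit beforehand.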
D2 PAM-1 – positive allosteric modulators of human D2 dopamine receptor. P14416. DiscoveRx D2 beta-arrestin cells, luminescence, 90 min; 100% = 57 uM dopamine signal. potentiation, % (concentration not given with the values). 0.23% of 360,000 active; in the data active = potentiation above about 50%
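PathHunter D2 cells, attached overnight at 37 deg C, received compound in DMSO plus dopamine at EC20 (50 nM final) for 90 min at 37 deg C. Beta-arrestin recruitment was read as luminescence after 1 h with detection reagent at ambient temperature.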
D2 PAM-2 – positively modulates the human D2 dopamine receptor allosterically; potentiation, % at 10 µM; AID 485347; 0.34% of 340,000 active; HEK293 T-REx D2, calcium flux, EC20 dopamine potentiation;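 active = potentiation over 3 SD above the plate norm, cut at about 30% in these data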; note: 0% is about no effect
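Calcium flux readout, no-wash dye, 1 read/s. Inducible HEK293 Trex D2 line, overnight 30 C. Compound alone 180 s (agonist flags), then EC20 dopamine, another 180 s to score potentiation.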
Starred values were filed as active, the others as inactive; u = inconclusive; x = no result shown.

SMILES	D2 ag-1	D2 antagonist	D2 ag-2	D2 PAM-1	D2 PAM-2
Cc1ccc(CN2CCC(c3nc4ccc(Cl)cc4[nH]3)CC2)cc1	-1.2	86.8*	-0.4	-31.1	-15.3
Nc1c(C(=O)N2CCOCC2)sc2nc3c(cc12)CCCC3	0.6	-8.4	-0.2	-2.1	32.7*
CCn1c(=O)cc(SCC(=O)NCCc2cc(OC)ccc2OC)c2ccccc21	x	x	-0.9	x	15.3
CN(c1ncnc2onc(-c3cccc(Cl)c3)c12)C1CCCCC1	x	x	-0.4	x	2.2
Cc1ccc(NC(=S)N2CCN(Cc3ccccc3)CC2)cc1	1.7	-13.5	-0.5	-8.9	x
CCOc1ccc(C2C(C(=O)Nc3ccccc3)=C(C)Nc3nc(-c4ccccc4)nn32)cc1OC (centres undefined)	x	x	7.6	x	-2.0
CCN1CCN(c2nc(Nc3ccc(C)c(C)c3)nc(N)c2[N+](=O)[O-])CC1	-5.9	51.5*	-1.7	-15.2	-21.9
Cn1c(=O)c2c(SCC(=O)N3CCCc4ccccc43)nc(C3CC3)nc2n(C)c1=O	-5.5	35.2*	0.8	-4.0	24.6
O=C(Nc1cccc2nsnc12)c1ccc(-c2cccc(Cl)c2)o1	0.7	-9.6	-0.7	51.4*	0.9
CCCCC(=O)Nc1nnc(S(=O)(=O)N(CC)c2ccc(OC)cc2)s1	5.6	8.6	0.1	-2.2	-5.6
CCN(CC)S(=O)(=O)c1ccc(OCC(=O)NC(=O)c2ccccc2OC)c([N+](=O)[O-])c1	6.2	-4.2	-0.2	55.4*	-2.4
Cc1cc(C)n(C(=O)C(C)N2C(=O)c3ccccc3C2=O)n1 (centres undefined)	-2.3	-7.2	-0.5	-2.4	31.3*
Cc1cc2nc(CCN(C(=S)NCC3CCCO3)C3CCCC3)[nH]c2cc1C (centres undefined)	-17.9	31.2*	0.4	-8.3	-4.0
CCc1ccc(OCC(=O)N/N=C(\C)c2ccc(O)cc2O)cc1	-3.7	44.9*	-0.2	-6.6	-13.2
CCOC(=O)C(NC(=O)c1ccccc1)(Nc1cc(C)on1)C(F)(F)F (centres undefined)	-3.8	31.2*	-0.2	-3.7	7.5
O=C(Nc1ccncc1)c1cc2ccccc2cc1O	u	0.3	2.5	136.6*	19.8
O=C(COC(=O)/C=C/c1cccc(C(F)(F)F)c1)NCc1ccc(F)cc1	-1.3	-7.5	-0.2	-7.1	5.9
CCOC(=O)C1(C)C=C(Nc2ccc(O)cc2)C(=O)N1c1ccc(O)cc1 (centres undefined)	u	-3.5	-0.8	104.2*	-1.3
COc1ccc(-c2nc(-c3ccccc3)c(-c3ccc(F)cc3)[nH]2)c(OC)c1C	x	x	-1.6	x	11.2
COc1ccc(OC)c(S(=O)(=O)NCc2ccc3c(c2)CCN3C(=O)c2cccc(C)c2)c1	x	x	-0.9	x	-0.3
COc1ccc(/C=C2\CCCc3c2nc2ccccc2c3C(=O)O)cc1OC	x	31.0*	183.8*	x	13.4
COc1ccc(-c2[nH]ncc2CN2CCN(C(=O)c3cccs3)CC2)c(F)c1	-2.9	14.0	0.2	10.9	2.3
COc1ccc(-c2nc(SCC(=O)Nc3c(C)cc(C)cc3C)n[nH]2)cc1	x	x	-0.3	x	5.3
FC(F)(F)c1ccccc1/C=N/N1CCN(Cc2ccccc2)CC1	-0.1	30.1*	-0.5	-21.2	-21.3
O=c1c2ccccc2[nH]c(=S)n1CCCN1CCC(Cc2ccccc2)CC1	0.7	81.8*	-1.5	-24.5	-27.7
SMILES	D2 ag-1	D2 antagonist	D2 ag-2	D2 PAM-1	D2 PAM-2
Cc1ccc(S(=O)(=O)N(C)C)cc1NC(=O)C1CCCN(C(=O)c2ccc(Cl)cc2)C1 (centres undefined)	-3.3	31.2*	-0.3	-2.5	-0.9
CC(=O)c1cccc(NC(=O)c2ccc3ccccc3c2)c1	0.5	31.4*	0.0	2.1	-2.8
O=C(CCN1CCCO1)N1CCCC(N2CCN(c3ccccc3F)CC2)C1 (centres undefined)	-0.7	6.6	-2.3	-10.5	-6.1
COc1cc(C(=O)OCC(=O)Nc2ccccc2C(=O)NC2CC2)c([N+](=O)[O-])cc1OC	-1.2	34.1*	-0.2	-0.1	-9.7
COc1ccc(N2CCN(C(CNS(=O)(=O)c3c(C)cc(C)cc3C)c3ccco3)CC2)cc1 (centres undefined)	x	x	1.0	x	-3.0
COC(=O)[C@H](C)NC(=O)NC1CCN(Cc2ccccc2)CC1	-1.8	50.4*	0.1	-20.1	-11.4
O=C(NC(=S)N1CCN(C/C=C/c2ccccc2)CC1)c1c(F)cccc1F	-3.1	-12.0	-0.2	-6.7	-2.5
COc1cccc(Nc2nnc(-c3cc4ccc(O)cc4oc3=O)s2)c1	x	x	x	x	-5.7
O=C(CN1CCN(c2ccccn2)CC1)Nc1ccc(OC(F)(F)F)cc1	8.8	-24.1	16.3	1.5	-11.0
COc1ccc(-c2[nH]c(-c3cccc(OC)c3)nc2SCC(=O)Nc2ccc3c(c2)OCO3)cc1	x	x	-1.7	x	-15.0
CCN1CCCC1CNC(=O)c1cc2c(OC)c(OC)c(OC)cc2[nH]1 (centres undefined)	-0.1	82.7*	0.3	-13.0	-23.4
c1ccc2c(c1)nnn2-c1ncnc2sc3c(c12)CCCC3	0.3	30.8*	0.7	-6.7	11.1
O=C(NCCc1ccc(F)cc1)C(=O)NCC(c1cccs1)S(=O)(=O)c1ccc(F)cc1 (centres undefined)	x	x	x	x	-5.3
CCn1c2c(c(=O)n3ncc(C(=O)Nc4ccc(F)cc4Cl)c13)CN(Cc1ccc(OC)cc1)CC2	x	x	-1.9	x	-0.2
CC(C)(Oc1ccc(Cl)cc1)C(=O)NC1CCN(Cc2ccccc2)CC1	-0.1	71.8*	-1.7	-6.9	-26.8
C=CCn1c(C)nnc1SCC(=O)Nc1ccccc1C(=O)NC1CC1	-2.8	3.8	-0.5	10.7	3.5
COc1cc(C(=O)NC(=S)Nc2ccccc2N2CCCC2)cc(OC)c1OC	-4.5	43.5*	-0.8	-22.7	7.3
Cc1cc(N2CCOCC2)nc2ccc(NC(=O)CCC(=O)N3CCN(c4ccccc4)CC3)cc12	0.5	-9.1	1.7	-3.9	30.8*
CCC(C)c1ccccc1N1CC(C(=O)N2CCN(c3ccccc3)CC2)CC1=O (centres undefined)	-1.2	x	x	10.4	x
COc1ccccc1NC(=O)CNC(c1ccccc1)c1ccccc1	-2.6	36.0*	-1.0	-6.0	x
COc1ccccc1NC(=O)/C(C#N)=C/c1c(C)nn(-c2ccc(F)cc2)c1Cl	2.6	-4.1	31.7*	-1.5	-13.0
CCc1ccc(NC(=O)Cn2c(=O)ccc3cc(S(=O)(=O)N4CCCC4)ccc32)cc1	x	x	1.1	x	-1.7
CC1=C(C)CC(C(=O)N2CCN(Cc3ccccc3)CC2)C(C(=O)O)C1 (centres undefined)	-3.6	0.3	4.1	-22.6	30.2*
